High-throughput results (PubChem BioAssay)
A selection: hits, their analogues and other compounds. The true share with any hit is near 11%.
L3MBTL1 block: qHTS Assay for the Inhibitors of L3MBTL1; AID 485360, 2010; Lethal(3)malignant brain tumor-like protein 1 (Homo sapiens), Q9Y468; 230,000 tested, 0.66% active; AlphaScreen L3MBTL1–H3K9me1 peptide binding; Potency, µM (doses to about 57.1 µM), inactives show top-dose activity, negative = inhibition, usual class: inhibitors; further: on the % scale 0 is the no-effect control and ±100 the full control effect; nearly all actives have a fitted effect of over 60% in size
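First, the protein-peptide complex forms for 30 min at room temperature (L3MBTL1 50 nM, biotinylated H3K9me1 peptide 75 nM). Next, compounds are pin-transferred and incubated 30 min. Finally, AlphaScreen beads are added and read after 30 min.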
JMJD2A Tudor: qHTS Assay for Inhibitors of JMJD2A-Tudor Domain. AlphaScreen JMJD2A-Tudor / H3K4me3 peptide binding. Potency, µM (series often up to 114 µM), for the others: top-dose activity change, negative = inhibition, usual class: inhibitors. 390,000 tested, 4.4% active. Lysine-specific demethylase 4A (Homo sapiens), O75164; further: on the % scale 0 is the no-effect control and ±100 the full control effect; nearly all actives have a fitted effect of over 50% in size
HP1b chromo inh: HTS for Inhibitors of HP1-beta Chromodomain Interactions with Methylated Histone Tails | Chromobox protein homolog 1 (Homo sapiens), P83916 | AlphaScreen HP1-beta / biotin-H3K9me3 peptide binding | Potency, µM (titrated, usually from 114 µM), inactives show at the top dose activity change, negative = inhibition, usual class: inhibitors | 390,000 tested, 0.56% active; further: nearly all actives have a fitted effect of over 70% in size
Target sequence (P83916 whole entry, looked up): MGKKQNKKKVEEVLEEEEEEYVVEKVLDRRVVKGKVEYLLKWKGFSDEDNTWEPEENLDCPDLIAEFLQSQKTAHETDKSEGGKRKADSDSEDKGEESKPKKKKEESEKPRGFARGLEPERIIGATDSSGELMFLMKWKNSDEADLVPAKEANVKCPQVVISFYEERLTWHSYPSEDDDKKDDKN
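Compound inhibition of the preformed complex between 50 nM HP1-beta and 50 nM biotinylated H3K9me3 peptide was read by AlphaScreen. Buffer was PBS pH 7.4 with 0.01% Tween-20. Incubations ran 30 min at room temperature, with 10 ug/mL donor/acceptor beads.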
G9a inh: qHTS Assay for Inhibitors of Histone Lysine Methyltransferase G9a; Histone-lysine N-methyltransferase EHMT2 (Homo sapiens), Q96KQ7; G9a H3K9 monomethylation, AlphaScreen, 2 h; Potency, µM (highest dose often 102 µM), for the others: at the top dose activity, negative = inhibition, most hits filed as inhibitors; 350,000 tested, 8.8% active; AID 504332, 2011; further: on the % scale 0 is the no-effect control and ±100 the full control effect; nearly all actives have a fitted effect of over 75% in size
Target sequence (Q96KQ7 913-1193 limits assumed): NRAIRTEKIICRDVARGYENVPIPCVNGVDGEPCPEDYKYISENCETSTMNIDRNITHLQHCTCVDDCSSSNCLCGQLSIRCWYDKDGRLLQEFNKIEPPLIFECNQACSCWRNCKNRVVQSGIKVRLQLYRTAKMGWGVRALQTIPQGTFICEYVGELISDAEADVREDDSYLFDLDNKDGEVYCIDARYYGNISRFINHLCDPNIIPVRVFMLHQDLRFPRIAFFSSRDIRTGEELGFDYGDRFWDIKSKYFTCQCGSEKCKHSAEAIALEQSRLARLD
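AlphaScreen detection with an anti-monomethyl H3K9 antibody quantified product after a 2 h room-temperature reaction containing 500 nM biotinylated H3K9 peptide, 20 µM SAM and 20 nM enzyme, which had been preincubated 15 min with compound.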
BAZ2B block: qHTS Assay for Inhibitors of BAZ2B | Bromodomain adjacent to zinc finger domain protein 2B (Homo sapiens), Q9UIF8 | AlphaScreen BAZ2B-H3K14Ac peptide displacement | 360,000 tested, 4.4% active | Potency, µM (highest dose often 114 µM), without a hit: top-dose activity change, negative = inhibition, hits mostly inhibitors; further: on the % scale 0 is the no-effect control and ±100 the full control effect; nearly all actives have a fitted effect of over 60% in size
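Inhibition is scored as reduced AlphaScreen emission. The BAZ2B/b-H3(5-23)K14Ac complex (50 nM each) in PBS pH 7.4, 0.01% Tween-20 meets compound (up to 110 uM) for 30 min at RT before bead addition.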
Numbers without * were called inactive; [ ] = dose if it differs, or a comment. The call rests on the fitted dose curve; in most records, active means well fitted inhibition curve with a large enough effect; inconclusive means small, poorly fitted or top-dose-only effect; inactive means no such curve, though single readings can be large or run the other way. Potency means the concentration at half of the fitted maximal effect.

How did Cc1nnc(SCCOc2ccccc2)s1 do in these assays?
L3MBTL1 block: 9%; JMJD2A Tudor: 8%; HP1b chromo inh: 93%; BAZ2B block: 5%

Results for Fc1ccc(C(NCCc2ccc(Cl)cc2)c2nnc(-c3ccccc3Cl)o2)cc1 (centres undefined) ?
JMJD2A Tudor: 50%; HP1b chromo inh: 92%; G9a inh: 116%[59 µM]; BAZ2B block: 70%

What do the screens show for `Cc1nc2cc(N=NC3=C(O)CCCC3=O)ccc2s1`?
L3MBTL1 block: -26%; JMJD2A Tudor: inconclusive; HP1b chromo inh: -17%; G9a inh: inconclusive; BAZ2B block: 56µM*

What do the screens show for `O=C(COC(=O)c1ccc(C(F)(F)F)cc1)Nc1cccc(S(=O)(=O)N2CCCCC2)c1`?
L3MBTL1 block: -1%; JMJD2A Tudor: -21%; HP1b chromo inh: 25%; G9a inh: 10µM*; BAZ2B block: -6%

How did CCOc1ccccc1CN1CCN(S(=O)(=O)c2ccccc2)CC1 do in these assays?
JMJD2A Tudor: -7%; HP1b chromo inh: 64%; G9a inh: 16%[59 µM]; BAZ2B block: 8%

Results for O=C1c2ccccc2C(=O)C1c1ccc(O)cc1 ?
JMJD2A Tudor: -11%; HP1b chromo inh: 43%; G9a inh: -35%; BAZ2B block: 20%

Results for CC(C)(C)c1ccc(CCC2OCC(C[N+]3(C)CCOCC3)O2)cc1 (centres undefined) ?
L3MBTL1 block: 0%; JMJD2A Tudor: inconclusive; HP1b chromo inh: -5%; G9a inh: 50µM*; BAZ2B block: -19%

Results for CC(=O)Nc1nc2ccccc2n1CCN1CCOCC1 ?
L3MBTL1 block: 48%; JMJD2A Tudor: 4.5µM*; HP1b chromo inh: -13%; G9a inh: inconclusive; BAZ2B block: -37%

Results for CCN(C(=O)CSc1nnc(NCCOC)s1)c1c(N)n(Cc2ccccc2)c(=O)[nH]c1=O ?
JMJD2A Tudor: -10%; HP1b chromo inh: 45%

How did CCCOc1ccccc1-n1sc2c(c1=S)-c1cc(OC)cc3c1N(C(=O)C3=O)C2(C)C do in these assays?
JMJD2A Tudor: 2.5µM*; HP1b chromo inh: -81%; G9a inh: inconclusive; BAZ2B block: 2µM*

What do the screens show for `CN1C(=O)/C(=C\C(=O)c2cccs2)c2ccccc21`?
L3MBTL1 block: -4%; JMJD2A Tudor: 50µM*; HP1b chromo inh: 45µM*; G9a inh: 20µM*; BAZ2B block: 20µM*

How did Cc1ccc(-n2ncc(C(=O)Nc3cc(Cl)ccc3Cl)c2C2CCNCC2)cc1 do in these assays?
JMJD2A Tudor: inconclusive; HP1b chromo inh: 11%; G9a inh: 45µM*; BAZ2B block: -10%

Results for Cc1cc(C)n(Cc2n[nH]c(=S)n2Cc2ccccc2)n1 ?
L3MBTL1 block: -3%; JMJD2A Tudor: 22µM*; HP1b chromo inh: 44%; G9a inh: 16µM*; BAZ2B block: -5%

How did O=C(CSc1nnc2c(n1)[nH]c1ccc(F)cc12)N1CCOCC1 do in these assays?
L3MBTL1 block: 11%; JMJD2A Tudor: -5%; HP1b chromo inh: 29%; G9a inh: -2%; BAZ2B block: -3%

How did O=C(NCCc1csc2nc(-c3cccc(F)c3)nn12)c1ccc(Br)o1 do in these assays?
JMJD2A Tudor: 2%; HP1b chromo inh: 17%[57 µM]; G9a inh: 10%[59 µM]; BAZ2B block: -18%

How did CN(CCc1ccccn1)C(=O)CC1C(=O)NCCN1Cc1ccc(-c2ccccc2)cc1 (centres undefined) do in these assays?
L3MBTL1 block: -2%; JMJD2A Tudor: -12%; HP1b chromo inh: 43%; G9a inh: 56µM*; BAZ2B block: -29%

What do the screens show for `COc1ccccc1NC1=CC(=O)CC(c2ccccc2)C1` (centres undefined)?
L3MBTL1 block: -3%; JMJD2A Tudor: -7%; HP1b chromo inh: 29%; G9a inh: inconclusive; BAZ2B block: 2%
